The whole screen tested about 340,000 compounds, of which about 6,900 (2%) were called active. Rule as the data show it: active = inhibition above about 30%; inactive = below that, where a call was filed. Only a selection was taken, and actives are over-represented in it overall.
Target: D(2) dopamine receptor (Homo sapiens) (UniProt P14416)
Experiment: HTS Assay for Allosteric Antagonists of the Human D2 Dopamine Receptor: Primary Screen for Antagonists; also: 0% is about no effect
Conditions: HEK293 TREx D2 cells, calcium flux, dopamine EC80; at 10 µM; hits give high values
Source text: NIH Chemical Genomics Center [NCGC] NIH Molecular Libraries Probe Centers Network [MLPCN] MLPCN Grant: NS064831-01 Assay Submitter (PI): David Sibley Dopamine receptors (DARs) are involved in the etiology and/or therapy of a number of neuropsychiatric and endocrine disorders. For instance, all receptor-based antiparkinsonian drugs work via stimulating the D2 DAR subtype whereas all FDA-approved antipsychotic agents are antagonists of this receptor. […] There are three different types of allosteric modulators that we are seeking, two of which will stimulate or augment receptor signaling, allosteric agonists and potentiators, while the third, allosteric antagonists, will attenuate receptor signaling. The present primary screening assay measures compound antagonism after an EC80 addition of dopamine by tracking calcium flux in a […], inducible Hek293 Trex D2 cell line.
Freshly passaged cells are plated in 1536 well black, clear bottom plates at a density of 4000 cells/well in 3 ul of complete media containing 1x tetracycline inducer. After an overnight incubation at 30 C in 5% CO2, cells are loaded with 2 ul of the no wash Calcium Assay Kit (ABD Bioquest) and incubated at room temperature for 30 to 90 minutes. Agonist read: A 10 cycle (1 second/cycle) baseline measurement is taken and then the FDSS online 1536 pintool delivers 23 nl of compound library (as well as dopamine controls) to the plate. The plate is measured for kinetically at 1 cycle/sec for 180 seconds. Following the 180 second read, 1 ul of an EC80 (negative modulation assay) is delivered by an onboard pipette head. Measurements are taken kinetically for an additional 180 seconds.

D(2) dopamine receptor (Homo sapiens), sequence (P14416 whole entry, looked up): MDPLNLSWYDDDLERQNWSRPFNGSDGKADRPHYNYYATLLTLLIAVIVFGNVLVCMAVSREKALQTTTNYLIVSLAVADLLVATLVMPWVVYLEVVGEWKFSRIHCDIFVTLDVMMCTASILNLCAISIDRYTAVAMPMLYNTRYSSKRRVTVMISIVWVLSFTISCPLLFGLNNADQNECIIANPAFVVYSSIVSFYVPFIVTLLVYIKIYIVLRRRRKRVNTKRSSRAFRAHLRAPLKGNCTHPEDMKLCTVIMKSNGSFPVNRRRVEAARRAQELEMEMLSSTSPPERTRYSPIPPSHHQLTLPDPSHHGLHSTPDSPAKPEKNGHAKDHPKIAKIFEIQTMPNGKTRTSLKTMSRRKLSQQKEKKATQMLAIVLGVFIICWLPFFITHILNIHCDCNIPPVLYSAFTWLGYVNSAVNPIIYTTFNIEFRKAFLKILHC

inhibition, active:
CCCn1c(N)c(C(=O)CSc2nc3ccccc3c(=O)n2-c2ccc(OC)cc2)c(=O)[nH]c1=O 33.2%
CCOC(=O)C1(CC2CCCCO2)CCN(Cc2nc(-c3cccs3)oc2C)CC1 (centres undefined) 69.3%
COc1ccc(CN2CCC(c3nc4ccc(Cl)cc4[nH]3)CC2)cc1 59.7%
CC(=C/c1ccccc1)/C=N/NC(=O)c1cc(C)oc1C 36.9%
O=C(CCC(=O)c1cccs1)NCc1ccccc1 34.9%

inhibition, inactive:
COc1cccc(CNC(=O)Cc2csc(Nc3nc(=S)[nH]c4ccccc34)n2)c1 -15.6%
Cc1nn(CCOc2ccccc2)c(=O)n1-c1ccccc1F 4.74%
S=C(Nc1cccc(Cl)c1)Nc1ccc2cn[nH]c2c1 -2.72%
CN(C(=O)CSc1nnc(C2CC2)n1C)C1CCCc2ccccc21 (centres undefined) -0.606%
COC(=O)Cn1c(O)c(N=NC(=O)OC)c2ccccc21 11.2%
CCOC(=O)C1(CCOC)CCN(Cc2ccc(C(=O)OC)cc2)CC1 5.1%
COc1cc(OC)cc(-c2c(-c3cccs3)c3cc(-c4ccc(OC)cc4F)ccc3n2C)c1 -3.09%
COc1ccc(Cn2c(=S)[nH]c3cc(C(=O)N4CCCCC4)ccc3c2=O)cc1 -3.83%
CCN(CC(=O)Nc1cc(Cl)ccc1C)C(=O)CSCc1ccccc1 6.06%
O=C(CSc1ccccc1)Nc1cccc(S(=O)(=O)N2CCCCC2)c1 0.706%
CN(CC(=O)Nc1ccc(Cl)c(C(F)(F)F)c1)C(=O)CCC(=O)c1ccccc1 5.01%
CCCCN(C(=O)c1ccc2ccccc2c1)c1c(N)n(CCCC)c(=O)[nH]c1=O -22.6%
O=C(N/N=C/c1coc2ccccc2c1=O)c1cc2ccccc2o1 -7.75%
CC(=O)Nc1ccc(N2C(=O)C3C4C=CC(CC4)C3C2=O)cc1 (centres undefined) 2.36%
O=C(O)c1ccc(Cn2c(=S)[nH]c3cc(Cl)ccc3c2=O)cc1 -1.7%
O=C(COC(=O)c1cc(=O)[nH]c2ccccc12)NCc1cccc(Cl)c1 -19.7%
CCCCc1ccc(NS(=O)(=O)c2cccc(C(=O)N3CCCN(C)CC3)c2)cc1 16.6%
CC(C)CN(CC(C)C)C(=O)CN1c2cccc3cccc(c23)S1(=O)=O -10.2%
C=CCc1ccc(OCC(O)CN2CCN(Cc3ccccc3)CC2)c(OC)c1 (centres undefined) 0.147%
